# From PubChem BioAssay (NCI)
# About 83,000 compounds went through this panel and 20% of them were active in at least one assay; those are over-represented in the sample as a whole.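 For each line, cells grew in 96-well plates with the test compound present at a single concentration for 48 hours.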 Activity calls are given as the source filed them. Rule for the calls: active = growth percent below 10; inactive = the rest.
# System: RXF 393 renal
# Assay: NCI-60 one-dose screen, 48 h (100 = growth as untreated, 0 = no growth, -100 = all killed)
# Settings: 10 µM unless noted
row,SMILES,growth
1,CCc1ccc(-c2ccc(COc3ccc(CC4SC(=O)NC4=O)cc3)cc2)cc1 (stereo not given),102% (inactive)
2,Cn1cc(-c2noc(-c3cn(C)c4ncc(F)cc34)n2)c2ccccc21,73.1% (inactive)
3,Clc1ccc2nc(-c3ccc(-c4ccc(/C=N/NC5=NCCN5)cc4)s3)cn2c1,82.5% (inactive)
4,CC(C)CCSc1nc(N)nc2nc[nH]c12,106% (inactive)

# System: SF-268 CNS
# Assay: as above
# Settings: 10 µM unless noted
row,SMILES,growth
1,O=C(COc1cccc(/C=C2\Oc3ccccc3C2=O)c1)c1ccc([N+](=O)[O-])cc1,96.2% (inactive)
2,CC[C@]12C=CCN3CC[C@@]4(c5ccc(OC)cc5N(C)[C@H]4[C@@](O)(C(=O)OC)[C@@H]1OC(=O)CCC(=O)N[C@H](Cc1c[nH]c4ccccc14)C(=O)OC)[C@@H]32,-43% [100 µM] (active)
3,C=C(C)[C@@H]1CC[C@]2(C(N)=O)CC[C@]3(C)[C@H](CC[C@@H]4[C@@]5(C)C/C(=C/c6cccnc6)[C@H](O)C(C)(C)[C@@H]5CC[C@]43C)[C@@H]12,45.6% [100 µM] (inactive)
4,CSc1nc2sc3cc(Cl)c(Cl)cc3n2c(=N)c1C#N,104% (inactive)
5,COc1ccc(/C=C2\N=C(Nc3ccccc3)N(NC(=O)c3ccccn3)C2=O)cc1,101% (inactive)
6,O=C(NCCCNC(=O)OCc1ccc2cccc(O)c2n1)OCc1ccc2cccc(O)c2n1,54% (inactive)
7,COc1cc(C(=O)/C=C/c2c(-c3ccc(F)cc3)nc3sccn23)cc(OC)c1OC,25.4% (inactive)
8,CCCCCCCCCCCCNC(=S)N/N=C/c1ccccc1O,65.5% (inactive)
9,CCCc1cc2cc(-n3nc(C)c4c3CC(C)(C)CC4=O)cc(NC3CCSCC3)c2c(=O)[nH]1,81.2% (inactive)
10,COc1ccc(-c2cc(-c3ccc(OC)c(OC)c3)nc(SCCCCCC(=O)NO)n2)cc1,82.3% (inactive)
11,CCC(C)[C@H](NC(=O)NC(=O)NC(=O)CI)C(=O)OC (stereo not given in full),94.3% (inactive)
12,CCN(CC)c1ccc(/C=C/c2ccc3cc(C)ccc3[n+]2CC)cc1,27.7% (inactive)
13,N/C(=N\c1nc2ccccc2[nH]1)NC(=O)Cc1cccc2ccccc12,86.5% (inactive)
14,CC1(C)CC[C@]2(C(N)=O)CC[C@]3(C)C(=CC[C@@H]4[C@@]5(C)C/C(=C/c6ccncc6)C(=O)C(C)(C)[C@@H]5CC[C@]43C)[C@@H]2C1,-37.2% [100 µM] (active)
15,Cc1ccc(C2=C/C(=C/c3ccc(Br)cc3)C(=O)N2CCc2ccc(S(N)(=O)=O)cc2)cc1,87.6% (inactive)
16,Cc1ccc(NCCN2CCCCC2)c2c(=O)c3ccccc3sc12,45.7% (inactive)

row,SMILES,growth
1,CC1(C)CC(=O)c2c(ccc(C(=O)C[C@@H](N)CO)c2N)O1,14.9% (inactive)
2,CCCCC1COc2cccc3c2N1C=C/C3=C\C(=O)n1ccc2ccccc21 (stereo not given),94.5% (inactive)
3,CC(C)CSc1ncnc2nc[nH]c12,91.5% (inactive)
4,CC1(C)CC[C@]2(C(=O)O)CC[C@]3(C)C(=CC[C@@H]4[C@@]5(C)C/C(=C/c6cccnc6)[C@H](O)C(C)(C)[C@@H]5CC[C@]43C)[C@@H]2C1,22.4% [100 µM] (inactive)
5,COc1ccc(C=C2c3ccccc3-c3ccccc32)cc1,53.8% (inactive)
6,C#C[C@]1(O)CC[C@H]2[C@@H]3CC=C4c5nc(Nc6ccc(OC)cc6OC)sc5CC[C@]4(C)[C@H]3CC[C@@]21C,4.95% (active)
7,CCOC(=O)c1nn(C2CCCCO2)c2ccc(NC(=O)CSc3nc4ccccc4c(=O)[nH]3)cc12 (stereo not given),90.1% (inactive)
8,O=c1[nH]cnc2c1ccn2C1OC(CO)C(O)C1O (stereo not given),76% (inactive)
9,CCOC(=O)C(=Cc1ccccc1[N+](=O)[O-])C(=O)OCC,13.3% (inactive)
10,Cc1cc(C)c(S(=O)(=O)/N=c2/n(-c3ccccc3)nc3n2CCN3C2=NCCN2)c(C)c1,81.4% (inactive)
11,COC(=O)c1cc2c(=O)[nH]cc3c2c(n1)CCC3,100% (inactive)
12,Cn1cc(-c2noc(C(=O)c3cn(C)c4ncccc34)n2)c2ccccc21,99.3% (inactive)
13,O=c1cc(-c2ccccc2)oc2cc(OCc3cn(Cc4ccc(F)cc4)nn3)cc(O)c12,14.4% [100 µM] (inactive)
14,Cc1ccc(Cn2c(O)c(N=NC(=O)c3ccc(S(N)(=O)=O)cc3)c3ccccc32)cc1,98.6% (inactive)
15,CC[C@]12C=CCN3CC[C@@]4(c5ccc(OC)cc5N(C)[C@H]4[C@@](O)(C(=O)OC)[C@@H]1OC(=O)CCC(=O)O[C@H]1CC[C@H]4[C@@H]5CCC6=CC(=O)CC[C@@H]6[C@H]5CC[C@]14C)[C@@H]32,31.9% [100 µM] (inactive)
